Holding throughout (experiment): DAPPL (digital affinity profiling via proximity ligation, sequencing); 10 mM Tris-HCl pH 7.5, 50 mM NaCl, 1 mM DTT, 4% glycerol, room temperature, 30 min; GST-TFs on glutathione beads, 16-mer random dsDNA library, 0.1% formaldehyde crosslink after washing; high values mean tight binding
Conditions in all cases: protein: recombinant; tags: N-terminal GST; dsDNA, one strand shown

Assay [1] has as its target T1, ELK1 (Homo sapiens, UniProt P19419 1-428).
T1 sequence: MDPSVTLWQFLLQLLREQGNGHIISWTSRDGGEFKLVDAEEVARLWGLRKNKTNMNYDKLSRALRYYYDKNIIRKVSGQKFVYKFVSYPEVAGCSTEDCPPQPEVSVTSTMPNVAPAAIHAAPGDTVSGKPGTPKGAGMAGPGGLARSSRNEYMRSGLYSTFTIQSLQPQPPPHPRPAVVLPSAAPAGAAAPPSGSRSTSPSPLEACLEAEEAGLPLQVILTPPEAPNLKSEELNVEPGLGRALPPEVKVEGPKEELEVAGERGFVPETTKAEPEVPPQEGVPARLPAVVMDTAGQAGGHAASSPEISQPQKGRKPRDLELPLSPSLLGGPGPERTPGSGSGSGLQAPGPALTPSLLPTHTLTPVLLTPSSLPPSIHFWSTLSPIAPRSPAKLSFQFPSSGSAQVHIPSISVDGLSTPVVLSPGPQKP
The procedure, abridged:
(§1)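 Sequencing on an Illumina NextSeq500 followed washing, crosslinking with 0.1% formaldehyde, proximity ligation (BsaI/T4 ligase, 1 h, 37 °C) and PCR amplification of pools that had been incubated for 30 min at room temperature with 200 nmole of a random double-stranded 16-mer DNA library in Tris/NaCl/DTT/glycerol buffer. Each pool held DNA-barcoded human transcription factors, expressed in yeast as GST fusions and captured on glutathione beads, plus a tag-only sample. Binding signal is a hexamer's read frequency for a factor divided by its frequency in the tag-only sample.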

The target of assay [2] is T2, ERG (Homo sapiens, UniProt P11308 1-479).
T2 sequence: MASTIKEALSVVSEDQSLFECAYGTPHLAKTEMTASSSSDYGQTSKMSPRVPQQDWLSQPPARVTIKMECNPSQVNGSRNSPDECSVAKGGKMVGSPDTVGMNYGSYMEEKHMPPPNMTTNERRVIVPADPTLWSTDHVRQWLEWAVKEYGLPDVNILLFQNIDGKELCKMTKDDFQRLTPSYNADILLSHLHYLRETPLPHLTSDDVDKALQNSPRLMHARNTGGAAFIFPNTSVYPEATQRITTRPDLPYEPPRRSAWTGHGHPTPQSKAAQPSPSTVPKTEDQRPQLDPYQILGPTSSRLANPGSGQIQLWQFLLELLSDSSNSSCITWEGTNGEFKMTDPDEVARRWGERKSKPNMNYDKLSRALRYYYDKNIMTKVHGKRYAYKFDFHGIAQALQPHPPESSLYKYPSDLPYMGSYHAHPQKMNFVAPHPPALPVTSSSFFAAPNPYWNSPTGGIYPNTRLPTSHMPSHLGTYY
In short, it runs like this: as §1

The target of assay [3] is T3, EHF (Homo sapiens, UniProt Q9NZC4 1-300).
T3 sequence: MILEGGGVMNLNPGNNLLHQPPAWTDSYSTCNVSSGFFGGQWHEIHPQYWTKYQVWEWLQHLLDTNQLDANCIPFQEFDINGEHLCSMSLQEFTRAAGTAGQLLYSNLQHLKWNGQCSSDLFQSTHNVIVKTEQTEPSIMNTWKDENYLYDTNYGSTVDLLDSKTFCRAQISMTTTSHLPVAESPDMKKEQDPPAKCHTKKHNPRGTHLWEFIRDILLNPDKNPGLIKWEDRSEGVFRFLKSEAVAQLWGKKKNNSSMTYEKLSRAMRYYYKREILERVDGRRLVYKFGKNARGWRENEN
In short, it runs like this: as §1

For assay [4], the target named is SPIB (Homo sapiens, UniProt Q01892 1-262). The procedure, abridged:
as §1

Assay [5] concerns the target ETV5 (Homo sapiens, UniProt P41161 1-510). In short, it runs like this:
as §1

Assay [6] addresses T4, SPIC (Homo sapiens, UniProt Q8N5J4 1-248).
T4 sequence: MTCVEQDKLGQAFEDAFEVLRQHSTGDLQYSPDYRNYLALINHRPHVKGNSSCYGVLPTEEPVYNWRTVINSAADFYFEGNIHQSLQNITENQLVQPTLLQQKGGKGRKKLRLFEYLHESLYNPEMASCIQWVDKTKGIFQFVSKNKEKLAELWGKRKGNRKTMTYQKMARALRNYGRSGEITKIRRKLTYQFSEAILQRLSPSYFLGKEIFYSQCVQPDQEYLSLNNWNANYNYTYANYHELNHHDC
The procedure, abridged:
as §1

For assay [7], the target named is ELF4 (Homo sapiens, UniProt Q99607 1-663). The procedure, abridged: as §1
Sequence of ELF4 (Q99607 whole entry): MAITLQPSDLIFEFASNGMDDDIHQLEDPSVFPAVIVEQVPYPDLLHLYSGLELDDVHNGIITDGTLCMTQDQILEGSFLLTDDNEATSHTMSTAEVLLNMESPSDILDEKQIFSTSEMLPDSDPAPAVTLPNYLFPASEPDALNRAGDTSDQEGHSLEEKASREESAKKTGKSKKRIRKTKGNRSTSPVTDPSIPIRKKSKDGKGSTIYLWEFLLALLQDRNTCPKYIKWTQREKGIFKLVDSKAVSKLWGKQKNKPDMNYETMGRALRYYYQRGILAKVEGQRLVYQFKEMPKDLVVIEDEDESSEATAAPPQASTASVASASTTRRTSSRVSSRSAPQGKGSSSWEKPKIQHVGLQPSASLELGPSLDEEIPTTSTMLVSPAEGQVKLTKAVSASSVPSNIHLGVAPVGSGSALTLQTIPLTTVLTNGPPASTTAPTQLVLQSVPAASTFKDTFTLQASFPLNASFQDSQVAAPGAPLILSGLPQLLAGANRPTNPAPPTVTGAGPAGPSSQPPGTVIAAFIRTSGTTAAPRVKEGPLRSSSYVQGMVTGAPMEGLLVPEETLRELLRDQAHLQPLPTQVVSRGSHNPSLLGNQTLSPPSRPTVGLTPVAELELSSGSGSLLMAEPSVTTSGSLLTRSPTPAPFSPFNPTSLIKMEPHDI
The target of assay [8] is T5, ELK4 (Homo sapiens, UniProt P28324-2 1-405).
T5 sequence: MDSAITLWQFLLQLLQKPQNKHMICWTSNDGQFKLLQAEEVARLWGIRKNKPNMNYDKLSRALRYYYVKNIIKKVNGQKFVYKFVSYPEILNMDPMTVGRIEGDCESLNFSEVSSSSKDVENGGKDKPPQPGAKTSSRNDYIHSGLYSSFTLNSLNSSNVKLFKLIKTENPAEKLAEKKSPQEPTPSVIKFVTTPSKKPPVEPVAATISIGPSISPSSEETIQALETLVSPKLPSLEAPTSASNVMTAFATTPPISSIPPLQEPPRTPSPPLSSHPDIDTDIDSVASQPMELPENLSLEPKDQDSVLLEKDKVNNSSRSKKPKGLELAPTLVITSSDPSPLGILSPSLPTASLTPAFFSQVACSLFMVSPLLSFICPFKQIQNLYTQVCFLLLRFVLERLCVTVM
In short, it runs like this:
as §1

For assay [9], the target named is T6, ELF3 (Homo sapiens, UniProt P78545 1-371).
T6 sequence: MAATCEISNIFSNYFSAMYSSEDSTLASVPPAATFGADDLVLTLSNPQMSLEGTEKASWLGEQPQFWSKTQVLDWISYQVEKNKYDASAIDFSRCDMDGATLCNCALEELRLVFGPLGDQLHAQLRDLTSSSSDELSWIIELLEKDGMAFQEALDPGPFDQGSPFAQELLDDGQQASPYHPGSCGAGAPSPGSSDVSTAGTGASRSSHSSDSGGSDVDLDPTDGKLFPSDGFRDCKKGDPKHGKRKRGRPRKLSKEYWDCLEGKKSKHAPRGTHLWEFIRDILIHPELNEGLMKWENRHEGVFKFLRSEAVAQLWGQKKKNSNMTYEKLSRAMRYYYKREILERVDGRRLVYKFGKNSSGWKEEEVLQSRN
In short, it runs like this:
as §1

Assay [10] addresses T7, ERF (Homo sapiens, UniProt P50548 1-548).
T7 sequence: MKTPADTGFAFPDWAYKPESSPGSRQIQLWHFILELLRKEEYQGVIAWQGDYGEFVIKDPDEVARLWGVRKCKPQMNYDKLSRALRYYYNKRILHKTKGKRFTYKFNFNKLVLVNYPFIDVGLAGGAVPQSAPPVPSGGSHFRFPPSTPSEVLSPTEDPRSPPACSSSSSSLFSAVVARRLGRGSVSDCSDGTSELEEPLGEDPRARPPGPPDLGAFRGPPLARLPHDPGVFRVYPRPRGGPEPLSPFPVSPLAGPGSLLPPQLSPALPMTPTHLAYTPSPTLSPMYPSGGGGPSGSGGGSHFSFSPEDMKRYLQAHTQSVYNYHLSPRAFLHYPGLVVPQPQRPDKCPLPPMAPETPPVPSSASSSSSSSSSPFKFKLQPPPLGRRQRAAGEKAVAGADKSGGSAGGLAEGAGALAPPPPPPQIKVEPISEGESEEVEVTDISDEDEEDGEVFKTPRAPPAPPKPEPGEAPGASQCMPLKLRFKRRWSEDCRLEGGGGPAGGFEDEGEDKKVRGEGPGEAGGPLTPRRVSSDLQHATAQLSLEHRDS
In short, it runs like this:
as §1

Assay [11] addresses T8, ETV3L (Homo sapiens, UniProt Q6ZN32 1-361).
T8 sequence: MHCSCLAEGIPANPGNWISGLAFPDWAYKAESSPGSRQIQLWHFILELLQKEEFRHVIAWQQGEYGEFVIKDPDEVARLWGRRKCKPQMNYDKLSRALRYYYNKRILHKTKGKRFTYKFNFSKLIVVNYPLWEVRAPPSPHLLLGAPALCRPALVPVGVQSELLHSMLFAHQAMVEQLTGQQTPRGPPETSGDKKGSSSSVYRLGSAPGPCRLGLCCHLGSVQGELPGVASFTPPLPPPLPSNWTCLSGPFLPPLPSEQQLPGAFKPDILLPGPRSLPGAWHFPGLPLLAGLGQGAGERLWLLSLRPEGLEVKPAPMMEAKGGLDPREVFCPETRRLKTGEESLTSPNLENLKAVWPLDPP
In short, it runs like this: as §1

The target in assay [12] is T9, ETS2 (Homo sapiens, UniProt P15036 1-469).
T9 sequence: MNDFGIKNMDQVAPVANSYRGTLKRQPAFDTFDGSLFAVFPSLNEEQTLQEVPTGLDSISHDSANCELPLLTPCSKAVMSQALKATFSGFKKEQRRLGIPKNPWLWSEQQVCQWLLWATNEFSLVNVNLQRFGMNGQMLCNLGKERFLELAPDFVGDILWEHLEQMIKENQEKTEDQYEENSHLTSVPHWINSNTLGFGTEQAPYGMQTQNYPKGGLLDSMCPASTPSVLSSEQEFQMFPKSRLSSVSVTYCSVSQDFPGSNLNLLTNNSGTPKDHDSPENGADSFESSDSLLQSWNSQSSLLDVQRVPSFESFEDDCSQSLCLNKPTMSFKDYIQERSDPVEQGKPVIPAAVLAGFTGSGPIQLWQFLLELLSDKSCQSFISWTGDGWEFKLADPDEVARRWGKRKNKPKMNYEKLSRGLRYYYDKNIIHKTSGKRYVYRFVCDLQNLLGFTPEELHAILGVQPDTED
The procedure, abridged:
as §1

In assay [13] the target is T10, SPDEF (Homo sapiens, UniProt O95238 1-335).
T10 sequence: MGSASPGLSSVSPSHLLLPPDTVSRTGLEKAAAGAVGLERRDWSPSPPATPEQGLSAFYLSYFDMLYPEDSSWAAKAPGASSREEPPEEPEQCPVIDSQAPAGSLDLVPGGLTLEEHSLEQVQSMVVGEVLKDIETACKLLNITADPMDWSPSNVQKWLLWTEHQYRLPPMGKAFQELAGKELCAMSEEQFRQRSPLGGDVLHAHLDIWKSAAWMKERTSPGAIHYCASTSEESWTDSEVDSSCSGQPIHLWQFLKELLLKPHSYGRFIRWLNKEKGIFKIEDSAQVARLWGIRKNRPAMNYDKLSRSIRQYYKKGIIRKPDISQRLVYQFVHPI
In short, it runs like this: as §1

In assay [14] the target is T11, ETV7 (Homo sapiens, UniProt Q9Y603 1-341).
T11 sequence: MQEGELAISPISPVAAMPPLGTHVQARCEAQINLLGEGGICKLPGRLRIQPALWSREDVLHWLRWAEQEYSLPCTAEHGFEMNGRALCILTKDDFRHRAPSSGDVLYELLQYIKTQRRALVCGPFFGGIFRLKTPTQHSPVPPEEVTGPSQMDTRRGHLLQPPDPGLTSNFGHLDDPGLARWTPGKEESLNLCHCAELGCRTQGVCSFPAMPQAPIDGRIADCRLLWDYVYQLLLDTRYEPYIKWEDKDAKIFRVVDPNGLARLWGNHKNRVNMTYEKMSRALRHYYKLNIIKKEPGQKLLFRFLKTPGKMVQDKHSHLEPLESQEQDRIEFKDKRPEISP
In short, it runs like this: as §1

The target of assay [15] is T12, ETV3 (Homo sapiens, UniProt P41162-2 1-143).
T12 sequence: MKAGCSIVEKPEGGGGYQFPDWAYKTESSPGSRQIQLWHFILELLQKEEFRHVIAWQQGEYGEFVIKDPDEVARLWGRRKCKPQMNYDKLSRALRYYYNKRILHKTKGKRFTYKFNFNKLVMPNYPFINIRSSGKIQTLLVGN
The procedure, abridged: as §1

For assay [16], the target named is ETV6 (Homo sapiens, UniProt P41212 1-452). The procedure, abridged:
as §1

Sequence of ETV6 (P41212 whole entry): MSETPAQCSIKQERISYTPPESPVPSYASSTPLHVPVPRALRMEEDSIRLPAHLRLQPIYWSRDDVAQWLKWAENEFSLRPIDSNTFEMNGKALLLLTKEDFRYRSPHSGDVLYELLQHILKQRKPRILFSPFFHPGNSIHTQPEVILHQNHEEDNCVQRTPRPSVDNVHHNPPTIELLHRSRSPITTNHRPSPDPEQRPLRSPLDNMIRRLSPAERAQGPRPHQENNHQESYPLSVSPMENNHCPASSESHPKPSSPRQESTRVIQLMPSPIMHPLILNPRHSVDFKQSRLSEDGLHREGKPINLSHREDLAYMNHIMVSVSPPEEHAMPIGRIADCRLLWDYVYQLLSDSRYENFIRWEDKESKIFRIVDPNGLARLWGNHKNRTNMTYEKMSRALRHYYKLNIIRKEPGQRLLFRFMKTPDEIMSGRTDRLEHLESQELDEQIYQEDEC
Sequence of SPIB (Q01892 whole entry): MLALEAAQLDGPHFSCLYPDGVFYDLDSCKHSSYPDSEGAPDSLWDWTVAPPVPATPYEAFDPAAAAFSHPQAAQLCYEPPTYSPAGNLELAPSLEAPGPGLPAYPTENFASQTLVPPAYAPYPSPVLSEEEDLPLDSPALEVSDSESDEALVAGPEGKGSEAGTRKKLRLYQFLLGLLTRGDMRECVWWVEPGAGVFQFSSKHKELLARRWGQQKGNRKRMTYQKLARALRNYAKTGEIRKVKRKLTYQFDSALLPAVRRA
Sequence of ETV5 (P41161 whole entry): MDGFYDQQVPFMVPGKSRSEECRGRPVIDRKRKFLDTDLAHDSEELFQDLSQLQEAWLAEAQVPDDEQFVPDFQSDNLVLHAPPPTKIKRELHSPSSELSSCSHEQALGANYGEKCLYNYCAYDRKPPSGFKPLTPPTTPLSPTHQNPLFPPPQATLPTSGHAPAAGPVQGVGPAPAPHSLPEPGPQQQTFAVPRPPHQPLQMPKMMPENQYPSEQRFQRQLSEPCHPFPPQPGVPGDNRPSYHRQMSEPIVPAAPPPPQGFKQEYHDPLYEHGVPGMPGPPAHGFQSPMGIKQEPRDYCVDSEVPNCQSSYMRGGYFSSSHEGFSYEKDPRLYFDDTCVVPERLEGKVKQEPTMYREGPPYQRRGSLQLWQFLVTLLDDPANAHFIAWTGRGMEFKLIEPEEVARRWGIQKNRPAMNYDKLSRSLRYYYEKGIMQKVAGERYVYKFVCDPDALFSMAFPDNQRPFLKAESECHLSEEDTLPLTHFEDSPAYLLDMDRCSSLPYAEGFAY

Consider GCCCCG, for which the binding signal in [1] is 1.07 fold enrichment (6-mer frequency, TF over GST control); in [2], 1.06 fold enrichment (6-mer frequency, TF over GST control); in assay [3], 1.01 fold enrichment (6-mer frequency, TF over GST control); in [4], 1.16 fold enrichment (6-mer frequency, TF over GST control); in assay [5], 1.02 fold enrichment (6-mer frequency, TF over GST control); in [6] it was 1.13 fold enrichment (6-mer frequency, TF over GST control). Moreover, the binding signal was 1.09 fold enrichment (6-mer frequency, TF over GST control) in assay [7]; 1.13 fold enrichment (6-mer frequency, TF over GST control) in [8]; 1.08 fold enrichment (6-mer frequency, TF over GST control) in [9]; 1 fold enrichment (6-mer frequency, TF over GST control) in assay [10]; 1.03 fold enrichment (6-mer frequency, TF over GST control) in assay [11]; 1.02 fold enrichment (6-mer frequency, TF over GST control) in [12]. Besides, the binding signal in [13] is 1.01 fold enrichment (6-mer frequency, TF over GST control); in assay [14], 1.06 fold enrichment (6-mer frequency, TF over GST control); in assay [15], 1.15 fold enrichment (6-mer frequency, TF over GST control); in [16], 1.09 fold enrichment (6-mer frequency, TF over GST control).

For the origin of these results see PMC7862700, “An all-to-all approach to the identification of sequence-specific readers for epigenetic DNA modifications on cytosine”.
